Reference: PubChem BioAssay (NCATS)
Results filed as inconclusive are left out. Active and inactive are the calls of the source. The call rests on the fitted dose curve; in most records, active means well fitted inhibition curve with a large enough effect; inconclusive means small, poorly fitted or top-dose-only effect; inactive means flat fitted curve, though single readings scatter.

Key:
Test in all cases: Cytotoxic Profiling of Annotated Libraries Using Quantitative High-Throughput Screening (AID 1296008); further: nearly all actives have a fitted effect of over 60% in size
Conditions in all cases: Five cell lines viability, CellTiter-Glo ATP luminescence, 48-72 h; max response: hits give low values
CRL-7250 = normal cell line; tested on: CRL-7250
Method in brief: (§1)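 Compounds were pin-transferred onto cells and incubated 48 or 72 hr at 37 degree Celsius, 95% humidity. CellTiter-Glo was added, plates sat 10 min at room temperature, then ATP-coupled luminescence was imaged as the viability read-out.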

HEK293 = tested on: HEK293
Method in brief: as §1

HaCat = tested on: HaCat
Method in brief: as §1

KB-3-1 = tested on: KB-3-1
Method in brief: as §1

NIH3T3 = tested on: NIH3T3
Method in brief: as §1

Measured: max response
On the % scale 0 is the no-effect control and ±100 the full control effect.

CC[C@H]1OC(=O)[C@H](C)[C@@H](O[C@H]2C[C@@](C)(OC)[C@@H](O)[C@H](C)O2)[C@H](C)[C@@H](O[C@@H]2O[C@H](C)C[C@H](N(C)C)[C@H]2O)[C@](C)(O)C[C@@H](C)C(=O)[C@H](C)[C@H]2OC(=O)O[C@@]21C
inactive: CRL-7250 0.0016% | HEK293 -4.98% | HaCat -4.77% | KB-3-1 7.84% | NIH3T3 3.61%

COc1ccc(/C=C/C(=O)O[C@@H]2[C@@H](O)[C@@H](O)[C@H](O[C@@H]3C=C(CO)[C@H]4[C@H](O[C@@H]5O[C@H](CO)[C@@H](O)[C@H](O)[C@H]5O)OC=C[C@H]43)O[C@H]2C)cc1O
inactive: CRL-7250 0.875% | HEK293 -69.5% | HaCat -15% | KB-3-1 -14.4% | NIH3T3 -43%

CC(C)CCC1(O)C(=O)C(C)(C)C(O[C@@H]2O[C@H](CO)[C@@H](O)[C@H](O)[C@H]2O)C(C)(C)C1O (stereo not given in full)
inactive: CRL-7250 0.265% | HEK293 -13.9% | HaCat -4.8% | KB-3-1 0.0434% | NIH3T3 -0.747%

CC(=O)O[C@H]1[C@H](O[C@H]2[C@@H]3C=CO[C@@H](O[C@@H]4O[C@H](CO)[C@@H](O)[C@H](O)[C@H]4O)[C@@H]3[C@@]3(CO)O[C@@H]23)O[C@@H](C)[C@H](OC(=O)/C=C/c2ccccc2)[C@H]1OC(=O)/C=C/c1ccccc1
inactive: CRL-7250 -1.73% | HEK293 -0.402% | HaCat -13% | KB-3-1 | NIH3T3 0.432%

C=CC1(C)C=C2CCC3C(C)(C)C(O[C@@H]4O[C@@H](CO)[C@H](O)[C@H]4O)CCC3(C)C2CC1O[C@@H]1O[C@H](C)[C@H](O)[C@H](O)[C@H]1O (stereo not given in full)
inactive: CRL-7250 -0.496% | HEK293 -0.0102% | HaCat 4.85% | KB-3-1 -11.1% | NIH3T3 -6.13%

COC(=O)C[C@H]1[C@]2(C)C3=C(C)[C@H](c4ccoc4)C[C@H]3O[C@@H]2[C@H](OC(C)=O)C2[C@](C)(C(=O)OC)C=CC(=O)[C@@]21C (stereo not given in full)
inactive: CRL-7250 0.289% | HEK293 -6.04% | HaCat -0.0032% | KB-3-1 1.1% | NIH3T3 4.56%

C=C1C[C@]23C[C@H]1CC[C@H]2[C@@]1(C)CCC[C@@]2(C)C(=O)O[C@@H]([C@@H]3O)[C@@H]12
inactive: CRL-7250 -15.4% | HEK293 -8.12% | HaCat -2.64% | KB-3-1 | NIH3T3 -6.16%

CC(C)(C)NC(=O)[C@@H](c1cccnc1)N(C(=O)c1ccco1)c1ccc(C(C)(C)C)cc1
inactive: CRL-7250 4.34% | HEK293 -16.3% | HaCat -16.4% | KB-3-1 | NIH3T3 4.2%

O=C(O)C(O[C@@H]1O[C@H](CO[C@@H]2O[C@H](CO)[C@@H](O)[C@H](O)[C@H]2O)[C@@H](O)[C@H](O)[C@H]1O)c1ccccc1 (stereo not given in full)
inactive: CRL-7250 -5.65% | HEK293 -7.94% | HaCat -3.34% | KB-3-1 7.09% | NIH3T3 1.38%
